Reference: the supplement of paper PMC10849652
Targets with a hit are over-represented here; the source holds about 7,900 in all. About 0.6% of all pairs of compound and target were hits.

Legend:
Test in all cases: log2 fold change, soluble protein after heating vs DMSO (PISA); higher = thermal stabilisation; K562 cells, 10 uM, 30 min; active = over 0.2 and 3.5 SD of the protein, either way, in both replicates (recomputed)
[1] = compound: NC(=O)Nc1cc(-c2cccc(F)c2)sc1C(=O)N[C@H]1CCCNC1
Outline: (§1)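 Thermal stability values are relative to control samples and come from duplicates. They are expressed as log2 fold changes. For measurement, K562 cells (2×10^6 cells/mL) received 10 μM compound for 30 min, and aliquots were heated for 3 min over 48°C-58°C, pooled, and extracted at 4°C in PBS with 0.5% NP-40. Soluble protein, the supernatant after 21,000xg for 90 min, was quantified by TMTpro 16plex LC-MS/MS with equalised channel sums.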

[2] = compound: NC(=O)c1cnc(N[C@@H]2CCCC[C@@H]2N)nc1Nc1cccc(-n2nccn2)c1
Outline: as §1

[3] = compound: NC1(c2ccc(-c3nc4ccn5c(=O)[nH]nc5c4cc3-c3ccccc3)cc2)CCC1
Outline: as §1

[4] = compound: NCC(=O)Nc1ccc(-n2nc(C(F)(F)F)cc2-c2ccc3c(ccc4ccccc43)c2)cc1
Outline: as §1

entinostat = compound: Nc1ccccc1NC(=O)c1ccc(CNC(=O)OCc2cccnc2)cc1 [entinostat]
Outline: as §1

silmitasertib = compound: O=C(O)c1ccc2c(c1)nc(Nc1cccc(Cl)c1)c1ccncc12 [silmitasertib]
Outline: as §1

[5] = compound: O=C1NC(=O)C(c2cnc3ccccn23)=C1c1cn2c3c(cc(F)cc13)CN(C(=O)N1CCCCC1)CC2
Outline: as §1

vorinostat = compound: O=C(CCCCCCC(=O)Nc1ccccc1)NO [vorinostat]
Outline: as §1

citarinostat = compound: O=C(CCCCCCNC(=O)c1cnc(N(c2ccccc2)c2ccccc2Cl)nc1)NO [citarinostat]
Outline: as §1

[6] = compound: c1cc(OCCN2CCCCC2)cc(-c2n[nH]c3ccc(-c4nnc[nH]4)cc23)c1
Outline: as §1

entospletinib = compound: c1cn2cc(-c3ccc4cn[nH]c4c3)nc(Nc3ccc(N4CCOCC4)cc3)c2n1 [entospletinib]
Outline: as §1

Measured: log2 fold change

ULBP1 (UniProt Q9BZM6)
Sequence of UniProt Q9BZM6 (Q9BZM6 whole entry, looked up): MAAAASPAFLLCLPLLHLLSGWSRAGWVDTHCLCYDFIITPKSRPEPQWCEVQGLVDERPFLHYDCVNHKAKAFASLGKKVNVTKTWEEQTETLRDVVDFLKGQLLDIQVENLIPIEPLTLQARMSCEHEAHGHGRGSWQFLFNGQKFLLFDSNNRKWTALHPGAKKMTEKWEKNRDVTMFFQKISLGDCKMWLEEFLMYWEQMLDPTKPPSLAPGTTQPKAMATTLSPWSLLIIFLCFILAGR
inactive: [1] -0.045 | [2] 0.026 | [3] -0.227 | [4] -0.039 | entinostat 0.099 | silmitasertib 0.013 | [5] -0.188

XRCC5 (UniProt P13010)
Sequence of UniProt P13010 (P13010 whole entry, looked up): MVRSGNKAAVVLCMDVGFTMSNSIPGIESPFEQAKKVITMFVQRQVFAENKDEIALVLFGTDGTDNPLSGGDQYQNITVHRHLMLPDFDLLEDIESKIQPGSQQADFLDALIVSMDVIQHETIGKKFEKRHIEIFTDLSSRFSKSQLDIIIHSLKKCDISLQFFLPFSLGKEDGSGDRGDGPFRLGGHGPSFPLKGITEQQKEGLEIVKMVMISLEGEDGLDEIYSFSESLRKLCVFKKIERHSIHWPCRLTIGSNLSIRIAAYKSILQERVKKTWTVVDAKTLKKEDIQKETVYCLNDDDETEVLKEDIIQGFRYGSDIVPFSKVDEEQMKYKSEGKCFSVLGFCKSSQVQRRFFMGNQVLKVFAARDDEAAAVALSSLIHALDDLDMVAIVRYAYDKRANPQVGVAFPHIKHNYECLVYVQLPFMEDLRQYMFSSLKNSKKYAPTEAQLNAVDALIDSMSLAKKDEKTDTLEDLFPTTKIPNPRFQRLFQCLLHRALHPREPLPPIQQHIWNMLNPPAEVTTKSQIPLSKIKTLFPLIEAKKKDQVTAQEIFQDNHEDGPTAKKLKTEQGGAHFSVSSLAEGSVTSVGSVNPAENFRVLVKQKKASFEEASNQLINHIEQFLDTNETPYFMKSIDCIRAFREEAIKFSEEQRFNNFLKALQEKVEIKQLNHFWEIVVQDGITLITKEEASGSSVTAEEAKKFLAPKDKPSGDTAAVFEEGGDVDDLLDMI
inactive: [1] -0.024 | [2] -0.172 | [3] -0.122 | [4] -0.058 | entinostat 0.155 | vorinostat 0.151 | citarinostat 0.163 | silmitasertib 0.019 | [5] -0.096 | [6] -0.041 | entospletinib -0.039

UBA6
inactive: [1] -0.048 | [2] -0.065 | [3] -0.14 | [4] -0.047 | entinostat 0.05 | vorinostat 0.011 | citarinostat 0.052 | silmitasertib -0.004 | [5] -0.046 | [6] -0.004 | entospletinib 0.014

TXNL4B (UniProt Q9NX01)
Sequence of UniProt Q9NX01 (Q9NX01 whole entry, looked up): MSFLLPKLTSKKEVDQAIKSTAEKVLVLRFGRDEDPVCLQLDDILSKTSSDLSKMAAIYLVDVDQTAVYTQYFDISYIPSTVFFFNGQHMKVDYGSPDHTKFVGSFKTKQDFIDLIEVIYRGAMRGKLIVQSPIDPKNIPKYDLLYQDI
inactive: [1] 0.098 | [2] -0.112 | [3] -0.035 | entinostat -0.024 | vorinostat 0.02 | citarinostat 0.029 | silmitasertib 0.118 | [6] 0.117 | entospletinib 0.002
active: [4] 0.709

TMEM173 (UniProt Q86WV6)
Sequence of UniProt Q86WV6 (Q86WV6 whole entry, looked up): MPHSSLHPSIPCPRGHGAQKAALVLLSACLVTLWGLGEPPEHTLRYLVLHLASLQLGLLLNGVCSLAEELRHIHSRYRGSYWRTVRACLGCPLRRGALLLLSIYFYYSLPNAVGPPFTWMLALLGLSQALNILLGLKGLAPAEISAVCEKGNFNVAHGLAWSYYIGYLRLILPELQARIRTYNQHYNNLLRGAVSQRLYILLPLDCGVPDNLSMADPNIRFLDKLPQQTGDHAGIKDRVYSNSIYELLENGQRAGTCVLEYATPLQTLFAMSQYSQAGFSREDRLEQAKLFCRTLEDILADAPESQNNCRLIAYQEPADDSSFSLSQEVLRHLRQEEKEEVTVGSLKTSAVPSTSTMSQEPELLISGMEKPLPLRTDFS
inactive: [1] 0.002 | [2] -0.041 | [3] -0.078 | [4] -0.06 | entinostat 0.032 | vorinostat -0.09 | citarinostat -0.028 | silmitasertib -0.041 | [5] 0.035 | [6] 0.006 | entospletinib -0.022

TRIM44 (UniProt Q96DX7)
inactive: [1] 0 | [2] -0.037 | [3] -0.048 | [4] 0.02 | entinostat -0.048 | vorinostat 0.015 | citarinostat 0.008 | silmitasertib 0.045 | [6] -0.083 | entospletinib 0.007

VPS72 isoform 2 (UniProt Q15906)
Sequence of UniProt Q15906 (Q15906 whole entry, looked up): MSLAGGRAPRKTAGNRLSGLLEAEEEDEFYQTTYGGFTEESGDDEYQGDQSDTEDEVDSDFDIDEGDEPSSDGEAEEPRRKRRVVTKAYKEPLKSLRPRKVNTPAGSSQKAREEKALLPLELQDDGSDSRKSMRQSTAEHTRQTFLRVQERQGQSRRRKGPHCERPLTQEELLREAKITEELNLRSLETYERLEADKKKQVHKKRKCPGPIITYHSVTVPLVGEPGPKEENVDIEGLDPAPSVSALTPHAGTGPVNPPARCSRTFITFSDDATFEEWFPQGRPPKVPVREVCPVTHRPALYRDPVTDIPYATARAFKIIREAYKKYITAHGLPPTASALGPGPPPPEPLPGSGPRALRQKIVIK
inactive: [1] 0.092 | [2] -0.226 | [3] -0.117 | [4] 0.037 | entinostat -0.032 | citarinostat 0.102 | silmitasertib 0.199 | [5] -0.157 | [6] -0.116 | entospletinib 0.112

UNC119B (UniProt A6NIH7)
inactive: [1] -0.094 | [2] 0.039 | [3] 0.146 | [4] 0.038 | entinostat 0.012 | vorinostat -0.055 | citarinostat 0.043 | silmitasertib 0.031 | [6] 0.005 | entospletinib -0.055

VPS37A (UniProt Q8NEZ2)
inactive: [1] -0.066 | [2] -0.021 | [3] -0.317 | [4] -0.051 | entinostat 0.121 | vorinostat 0.113 | silmitasertib 0.02 | [5] -0.198

TTI2 (UniProt Q6NXR4)
Sequence of UniProt Q6NXR4 (Q6NXR4 whole entry, looked up): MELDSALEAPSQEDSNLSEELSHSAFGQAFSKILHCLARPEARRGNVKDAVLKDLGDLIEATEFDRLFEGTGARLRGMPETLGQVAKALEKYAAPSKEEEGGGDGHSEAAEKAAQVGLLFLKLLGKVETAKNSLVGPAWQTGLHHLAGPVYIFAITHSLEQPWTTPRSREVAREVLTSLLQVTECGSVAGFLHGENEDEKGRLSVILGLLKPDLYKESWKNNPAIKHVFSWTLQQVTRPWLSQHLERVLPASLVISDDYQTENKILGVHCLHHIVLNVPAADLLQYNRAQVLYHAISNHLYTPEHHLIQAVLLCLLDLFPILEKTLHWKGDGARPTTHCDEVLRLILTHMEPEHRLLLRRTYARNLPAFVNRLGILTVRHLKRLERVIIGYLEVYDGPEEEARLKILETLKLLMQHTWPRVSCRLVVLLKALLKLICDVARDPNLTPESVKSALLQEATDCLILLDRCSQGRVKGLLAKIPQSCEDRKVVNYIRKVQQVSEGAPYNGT
inactive: [1] 0.024 | [2] -0.038 | [3] 0.016 | [4] -0.074 | entinostat -0.004 | citarinostat -0.035 | silmitasertib -0.047 | [5] 0.059 | [6] -0.023 | entospletinib 0.062

TRAPPC6B (UniProt Q86SZ2)
inactive: [1] 0.025 | [2] 0.016 | [3] -0.025 | [4] 0.007 | entinostat 0.066 | vorinostat 0.013 | citarinostat 0.046 | silmitasertib 0.001 | [5] 0.143 | [6] -0.058 | entospletinib -0.003

TXNL1 (UniProt O43396)
Sequence of UniProt O43396 (O43396 whole entry, looked up): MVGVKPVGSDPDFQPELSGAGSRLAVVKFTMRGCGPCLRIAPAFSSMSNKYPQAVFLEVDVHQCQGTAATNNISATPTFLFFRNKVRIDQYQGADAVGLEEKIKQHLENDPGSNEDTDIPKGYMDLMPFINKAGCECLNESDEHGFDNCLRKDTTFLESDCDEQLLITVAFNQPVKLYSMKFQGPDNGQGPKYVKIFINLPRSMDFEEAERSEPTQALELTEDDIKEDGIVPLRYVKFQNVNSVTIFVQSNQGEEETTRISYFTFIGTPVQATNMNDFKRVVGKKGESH
inactive: [1] -0.048 | [2] -0.013 | [3] -0.084 | [4] -0.015 | entinostat 0.028 | vorinostat 0.018 | citarinostat 0.087 | silmitasertib 0.074 | [5] -0.004 | [6] -0.03 | entospletinib 0.034

UCHL5 isoform 3 (UniProt Q9Y5K5)
inactive: [1] 0.037 | [2] 0.156 | [3] -0.277 | [4] 0.05 | entinostat 0.098 | citarinostat 0.113 | silmitasertib -0.002 | [5] -0.054 | [6] -0.028 | entospletinib -0.025

TSC2 (UniProt P49815)
inactive: [1] -0.038 | [2] -0.074 | [3] 0.214 | entinostat -0.061 | vorinostat 0.125 | citarinostat 0.273 | silmitasertib 0.107 | [5] 0.105 | entospletinib -0.17
active: [6] -0.594

VKORC1 (UniProt Q9BQB6)
inactive: [1] -0.006 | [2] 0 | [3] -0.054 | [4] -0.114 | entinostat 0.025 | vorinostat -0.034 | citarinostat 0.001 | silmitasertib -0.023 | [6] 0.073 | entospletinib 0.006

UFM1 (UniProt P61960)
Sequence of UniProt P61960 (P61960 whole entry, looked up): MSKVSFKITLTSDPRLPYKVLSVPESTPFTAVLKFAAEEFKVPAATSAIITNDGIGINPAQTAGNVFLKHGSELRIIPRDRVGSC
inactive: [1] 0.045 | [2] -0.135 | [3] -0.073 | [4] -0.056 | entinostat 0.004 | citarinostat 0.056 | silmitasertib -0.033 | [5] -0.083 | [6] 0.015 | entospletinib -0.079

WASHC5 (UniProt Q12768)
inactive: [1] 0 | [2] -0.011 | [4] -0.047 | entinostat 0.04 | vorinostat 0.022 | citarinostat 0.074 | silmitasertib 0.045 | [5] 0.038 | [6] -0.012 | entospletinib -0.041
active: [3] -0.232

UBE4A isoform 2 (UniProt Q14139)
Sequence of UniProt Q14139 (Q14139 whole entry, looked up): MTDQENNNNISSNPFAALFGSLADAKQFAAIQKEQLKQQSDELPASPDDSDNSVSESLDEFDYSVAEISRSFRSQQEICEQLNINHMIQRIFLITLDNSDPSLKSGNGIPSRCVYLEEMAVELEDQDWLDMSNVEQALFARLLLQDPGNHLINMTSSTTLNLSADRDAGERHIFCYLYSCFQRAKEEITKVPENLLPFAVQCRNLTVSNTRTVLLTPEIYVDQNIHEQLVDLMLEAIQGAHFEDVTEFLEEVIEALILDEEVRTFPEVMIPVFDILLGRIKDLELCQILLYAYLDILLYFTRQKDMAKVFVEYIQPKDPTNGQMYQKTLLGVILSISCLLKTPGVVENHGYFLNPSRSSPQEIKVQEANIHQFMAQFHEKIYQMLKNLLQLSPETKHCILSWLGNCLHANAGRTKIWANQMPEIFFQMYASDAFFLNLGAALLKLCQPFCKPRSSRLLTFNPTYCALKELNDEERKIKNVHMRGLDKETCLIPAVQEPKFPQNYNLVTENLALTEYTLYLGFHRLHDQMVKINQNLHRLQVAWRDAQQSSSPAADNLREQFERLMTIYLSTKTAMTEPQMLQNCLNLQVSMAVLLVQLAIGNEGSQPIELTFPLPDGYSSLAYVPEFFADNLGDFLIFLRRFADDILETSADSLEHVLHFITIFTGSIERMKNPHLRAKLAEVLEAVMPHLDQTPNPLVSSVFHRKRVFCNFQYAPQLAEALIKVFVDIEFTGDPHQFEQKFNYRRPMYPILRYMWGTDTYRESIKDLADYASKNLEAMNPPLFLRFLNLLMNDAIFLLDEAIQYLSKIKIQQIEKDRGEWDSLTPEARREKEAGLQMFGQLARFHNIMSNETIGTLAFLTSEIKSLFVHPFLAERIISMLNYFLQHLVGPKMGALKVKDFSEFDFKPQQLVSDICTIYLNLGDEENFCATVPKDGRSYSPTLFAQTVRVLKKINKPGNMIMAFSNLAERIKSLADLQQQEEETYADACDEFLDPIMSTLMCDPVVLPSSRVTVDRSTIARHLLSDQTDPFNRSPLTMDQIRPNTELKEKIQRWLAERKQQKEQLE
inactive: [1] -0.017 | [2] 0.01 | [3] -0.136 | [4] 0.001 | entinostat 0.146 | vorinostat 0.133 | citarinostat 0.059 | silmitasertib 0.117 | [5] 0.026 | [6] -0.014 | entospletinib -0.043

WDHD1 (UniProt O75717)
Sequence of UniProt O75717 (O75717 whole entry, looked up): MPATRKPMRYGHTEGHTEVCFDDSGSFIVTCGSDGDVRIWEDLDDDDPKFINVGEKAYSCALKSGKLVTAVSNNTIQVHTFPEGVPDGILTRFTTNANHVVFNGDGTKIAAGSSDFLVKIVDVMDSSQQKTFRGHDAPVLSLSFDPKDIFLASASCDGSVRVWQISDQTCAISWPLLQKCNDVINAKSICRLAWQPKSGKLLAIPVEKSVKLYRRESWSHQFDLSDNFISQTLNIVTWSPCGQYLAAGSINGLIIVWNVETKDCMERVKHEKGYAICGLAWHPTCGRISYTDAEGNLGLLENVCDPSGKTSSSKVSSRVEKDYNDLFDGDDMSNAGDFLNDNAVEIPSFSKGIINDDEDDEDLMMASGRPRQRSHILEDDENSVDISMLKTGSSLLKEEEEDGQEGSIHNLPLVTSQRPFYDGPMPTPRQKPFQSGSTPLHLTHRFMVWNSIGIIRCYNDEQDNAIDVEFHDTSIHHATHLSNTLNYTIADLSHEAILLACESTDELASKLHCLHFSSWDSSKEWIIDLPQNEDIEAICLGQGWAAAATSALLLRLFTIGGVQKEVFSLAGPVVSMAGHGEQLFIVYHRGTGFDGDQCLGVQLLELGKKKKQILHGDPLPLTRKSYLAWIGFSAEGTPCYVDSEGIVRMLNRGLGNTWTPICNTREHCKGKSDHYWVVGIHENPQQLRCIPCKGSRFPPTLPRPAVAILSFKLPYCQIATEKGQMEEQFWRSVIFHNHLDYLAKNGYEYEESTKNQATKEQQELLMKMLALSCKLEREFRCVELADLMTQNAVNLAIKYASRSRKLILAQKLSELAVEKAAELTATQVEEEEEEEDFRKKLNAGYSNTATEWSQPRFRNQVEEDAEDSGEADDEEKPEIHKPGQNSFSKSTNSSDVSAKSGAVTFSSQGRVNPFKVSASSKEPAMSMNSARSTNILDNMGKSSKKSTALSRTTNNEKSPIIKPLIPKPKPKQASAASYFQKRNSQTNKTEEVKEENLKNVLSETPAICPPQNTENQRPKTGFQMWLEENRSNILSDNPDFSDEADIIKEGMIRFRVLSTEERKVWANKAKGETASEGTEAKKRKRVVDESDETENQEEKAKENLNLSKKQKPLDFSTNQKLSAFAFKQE
inactive: [1] -0.037 | [2] -0.054 | [3] -0.156 | [4] -0.106 | entinostat 0.09 | vorinostat 0.119 | citarinostat 0.176 | silmitasertib 0.025 | [5] -0.107 | [6] -0.001 | entospletinib -0.019

TYW1 (UniProt Q9NV66)
inactive: [1] -0.022 | [2] 0.05 | [3] 0.004 | [4] 0.013 | entinostat 0.028 | vorinostat -0.056 | citarinostat 0.053 | silmitasertib 0.039 | [5] -0.141 | [6] -0.007 | entospletinib 0.003

VPS8 (UniProt Q8N3P4)
inactive: [1] -0.035 | [2] -0.125 | [3] -0.15 | [4] -0.088 | entinostat 0.077 | vorinostat 0.158 | citarinostat -0.004 | silmitasertib 0.078 | [5] -0.006 | [6] -0.012 | entospletinib 0.034

UBE4B isoform 4 (UniProt O95155)
inactive: [1] 0.005 | [2] -0.055 | [3] -0.113 | [4] -0.056 | entinostat 0.019 | vorinostat 0.023 | citarinostat 0.02 | silmitasertib 0.042 | [5] -0.082 | [6] -0.014 | entospletinib -0.03

WEE1 (UniProt P30291)
inactive: [1] -0.455 | [2] 0.205 | [3] 0.04 | [4] -0.045 | entinostat 0.47 | vorinostat 0.05 | silmitasertib -0.122 | [5] 0.089

WARS1 (UniProt G3V277)
inactive: [1] 0.029 | [2] -0.52 | [3] -0.131 | [4] -0.302 | entinostat 0.025 | vorinostat -0.047 | silmitasertib 0.001

XPO1 (UniProt O14980)
inactive: [1] 0.034 | [2] -0.056 | [4] -0.026 | entinostat 0.082 | vorinostat 0.052 | citarinostat 0.092 | silmitasertib 0.025 | [5] 0.009 | [6] -0.054 | entospletinib -0.016
active: [3] -0.249

UBE2D1 (UniProt P51668)
inactive: [1] 0.119 | [2] 0.042 | [3] -0.143 | [4] -0.039 | entinostat -0.168 | vorinostat 0.164 | citarinostat 0.062 | silmitasertib 0.049 | [6] 0.011 | entospletinib -0.025

TOE1 (UniProt Q96GM8)
inactive: [1] 0.09 | [2] -0.011 | [3] 0.104 | [4] -0.01 | entinostat -0.038 | vorinostat -0.047 | citarinostat 0.011 | silmitasertib 0.026 | [5] 0.122 | [6] -0.18 | entospletinib 0.058

USP14 (UniProt P54578)
inactive: [1] -0.008 | [2] -0.006 | [3] -0.161 | [4] -0.057 | entinostat 0.025 | vorinostat -0.03 | citarinostat 0.051 | silmitasertib 0.007 | [5] -0.029 | [6] 0.005 | entospletinib -0.03

XPO5 (UniProt Q9HAV4)
active: [3] -0.234
inactive: [1] -0.025 | [2] -0.068 | [4] -0.074 | entinostat 0.046 | vorinostat 0.065 | citarinostat 0.068 | silmitasertib -0.003 | [5] -0.022 | [6] -0.042 | entospletinib 0.001
